# According to PubChem BioAssay AID1159580 (chemical genetic matrix, 2015):
# Values joined by “and” are separate entries in the source; they are usually repeats but may differ in a detail not shown here. Equal entries are not always repeated. In all, about 5,500 compounds went through this assay and about 2,000 (36%) were called active. Another 18% or so got no clear call; they are omitted. The list shows a part of the results. A number with no mark means an inactive call. Rule as the data show it: active = normalized growth mostly below about 0.91 (no sharp cut-off); inconclusive = no clear call, values can overlap the other calls; inactive = mostly above about 0.92.
# Assay: chemical genetic growth profiling, strain panel (AID 1159580);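 also: tested at 20 µM; growth read once vehicle control cultures reached saturation at 30 °C; 1 = growth at the plate median or of vehicle wells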
# Settings: S. cerevisiae deletion strains, growth OD
smiles,measurement,setting,value
COC(=O)[C@@]1(C)CCC[C@]2(C)c3ccc(O)c(C(C)C)c3CCC12 (stereo not given in full),normalized growth,"locus YAL021C, strain ccr4, stronger effect = lower value",1.08
same,normalized growth,"locus YAL026C, strain drs2, stronger effect = lower value",0.929
same,normalized growth,"locus YAL030W, strain snc1, stronger effect = lower value",0.85 (active)
same,normalized growth,"locus YBL061C, strain skt5, stronger effect = lower value",0.617 (active)
same,normalized growth,"locus YBR009C, strain hhf1, stronger effect = lower value",0.364 (active)
same,normalized growth,"locus YBR021W, strain FUR4, stronger effect = lower value",0.646 (active)
same,normalized growth,"locus YBR023C, strain chs3, stronger effect = lower value",0.793 (active)
same,normalized growth,"locus YBR171W, strain sec66, stronger effect = lower value",0.946
same,normalized growth,"locus YBR229C, strain ROT2, stronger effect = lower value",0.875 (active)
same,normalized growth,"locus YBR231C, strain swc5, stronger effect = lower value",0.705 (active)
same,normalized growth,"locus YBR279W, strain paf1, stronger effect = lower value",0.941
same,normalized growth,"locus YCL011C, strain gbp2, stronger effect = lower value",0.652 (active)
same,normalized growth,"locus YCL016C, strain dcc1, stronger effect = lower value",0.847 (active)
same,normalized growth,"locus YCL029C, strain bik1, stronger effect = lower value",0.804 (active)
same,normalized growth,"locus YCL069W, strain vba3, stronger effect = lower value",0.977
same,normalized growth,"locus YCR088W, strain abp1, stronger effect = lower value",0.971
same,normalized growth,"locus YDL005C, strain med2, stronger effect = lower value",0.944
same,normalized growth,"locus YDL035C, strain GPR1, stronger effect = lower value",0.912
same,normalized growth,"locus YDL040C, strain nat1, stronger effect = lower value",0.928 (active)
same,normalized growth,"locus YDL074C, strain BRE1, stronger effect = lower value",0.174 (active)
same,normalized growth,"locus YDL101C, strain DUN1, stronger effect = lower value",0.894 (active)
same,normalized growth,"locus YDL185W, strain tfp1, stronger effect = lower value",0.956
same,normalized growth,"locus YDL192W, strain arf1, stronger effect = lower value",0.344 (active)
same,normalized growth,"locus YDR001C, strain nth1, stronger effect = lower value",0.978
same,normalized growth,"locus YDR069C, strain doa4, stronger effect = lower value",0.89 (active)
same,normalized growth,"locus YDR101C, strain arx1, stronger effect = lower value",0.782 (active)
same,normalized growth,"locus YDR137W, strain rgp1, stronger effect = lower value",0.134 (active)
same,normalized growth,"locus YDR159W, strain sac3, stronger effect = lower value",0.29 (active)
same,normalized growth,"locus YDR162C, strain NBP2, stronger effect = lower value",0.595 (active)
same,normalized growth,"locus YDR195W, strain ref2",0.189 (active)
same,normalized growth,"locus YDR297W, strain sur2, stronger effect = lower value",0.566 (active)
same,normalized growth,"locus YDR318W, strain mcm21, stronger effect = lower value",0.788 (active)
same,normalized growth,"locus YDR334W, strain swr1, stronger effect = lower value",0.998
same,normalized growth,"locus YDR335W, strain msn5, stronger effect = lower value",0.965
same,normalized growth,"locus YDR388W, stronger effect = lower value",0.942
same,normalized growth,"locus YDR392W, strain spt3, stronger effect = lower value",0.283 (active)
same,normalized growth,"locus YDR502C, strain sam2, stronger effect = lower value",0.773 (active)
same,normalized growth,"locus YEL003W, strain gim4, stronger effect = lower value",0.929
same,normalized growth,"locus YEL037C, strain rad23, stronger effect = lower value",0.988
same,normalized growth,"locus YEL061C, strain CIN8 (second series), stronger effect = lower value",0.981
same,normalized growth,"locus YEL061C, strain CIN8, stronger effect = lower value",0.803 (active)
same,normalized growth,"locus YER015W, strain faa2, stronger effect = lower value",0.793 (active)
same,normalized growth,"locus YER016W, strain bim1, stronger effect = lower value",0.825 (active)
same,normalized growth,"locus YER110C, stronger effect = lower value",1
same,normalized growth,"locus YER111C, strain swi4, stronger effect = lower value",0.995
same,normalized growth,"locus YER155C, strain BEM2 (second series), stronger effect = lower value",0.891
same,normalized growth,"locus YER155C, strain BEM2, stronger effect = lower value",0.128 (active)
same,normalized growth,"locus YER167W, strain BCK2, stronger effect = lower value",0.796 (active)
same,normalized growth,"locus YFR010W, strain ubp6, stronger effect = lower value",0.952
same,normalized growth,"locus YGL078C, strain dbp3, stronger effect = lower value",0.935
same,normalized growth,"locus YGL086W, strain mad1, stronger effect = lower value",0.729 (active)
same,normalized growth,"locus YGL167C, strain pmr1, stronger effect = lower value",0.374 (active)
same,normalized growth,"locus YGL173C, strain kem1, stronger effect = lower value",0.832 (active)
same,normalized growth,"locus YGL227W, strain vid30, stronger effect = lower value",0.97
same,normalized growth,"locus YGL240W, strain doc1, stronger effect = lower value",0.772 (active)
same,normalized growth,"locus YGL248W, strain PDE1, stronger effect = lower value",0.828 (active)
same,normalized growth,"locus YGL253W, strain hxk2, stronger effect = lower value",0.951
same,normalized growth,"locus YGR135W, strain pre9, stronger effect = lower value",0.957
same,normalized growth,"locus YGR252W, strain gcn5, stronger effect = lower value",0.781
same,normalized growth,"locus YHR013C, strain ard1, stronger effect = lower value",1.01
same,normalized growth,"locus YHR027C, strain rpn1, stronger effect = lower value",0.499 (active)
same,normalized growth,"locus YHR030C, strain SLT2, stronger effect = lower value",0.493 (active) and 0.19 (active)
same,normalized growth,"locus YHR079C, strain IRE1 (second series), stronger effect = lower value",0.927
same,normalized growth,"locus YHR079C, strain IRE1, stronger effect = lower value",0.502 (active)
same,normalized growth,"locus YHR094C, strain hxt1, stronger effect = lower value",0.897 (active)
same,normalized growth,"locus YHR129C, strain ARP1, stronger effect = lower value",0.518 (active)
same,normalized growth,"locus YHR142W, strain chs7, stronger effect = lower value",0.875 (active)
same,normalized growth,"locus YHR200W, strain rpn10, stronger effect = lower value",0.871 (active)
same,normalized growth,"locus YIL066C, strain RNR3, stronger effect = lower value",0.65 (active)
same,normalized growth,"locus YIL073C, strain SPO22, stronger effect = lower value",1.07
same,normalized growth,"locus YIL125W, strain kgd1, stronger effect = lower value",0.693 (active)
same,normalized growth,"locus YIR030C, strain dcg1, stronger effect = lower value",0.954
same,normalized growth,"locus YJL092W, strain hpr5, stronger effect = lower value",0.979
same,normalized growth,"locus YJL095W, strain BCK1 (second series), stronger effect = lower value",0.689 (active)
same,normalized growth,"locus YJL095W, strain BCK1, stronger effect = lower value",0.277 (active) and 0.318 (active)
same,normalized growth,"locus YJL115W, strain asf1, stronger effect = lower value",0.976
same,normalized growth,"locus YJL129C, strain trk1, stronger effect = lower value",0.593 (active)
same,normalized growth,"locus YJL134W, strain LCB3, stronger effect = lower value",0.815 (active)
same,normalized growth,"locus YJL154C, strain vps35, stronger effect = lower value",0.981
same,normalized growth,"locus YJL164C, strain tpk1, stronger effect = lower value",0.78 (active)
same,normalized growth,"locus YJL166W, strain qcr8, stronger effect = lower value",0.563 (active)
same,normalized growth,"locus YJL168C, strain set2, stronger effect = lower value",1
same,normalized growth,"locus YJL187C, strain SWE1 (second series), stronger effect = lower value",0.638 (active)
same,normalized growth,"locus YJL187C, strain SWE1, stronger effect = lower value",0.73 (active)
same,normalized growth,"locus YJR043C, strain POL32, stronger effect = lower value",0.955
